Results taken from article PMC7862700, “An all-to-all approach to the identification of sequence-specific readers for epigenetic DNA modifications on cytosine”.

What was measured:
Test in all cases: DAPPL (digital affinity profiling via proximity ligation, sequencing); 10 mM Tris-HCl pH 7.5, 50 mM NaCl, 1 mM DTT, 4% glycerol, room temperature, 30 min; GST-TFs on glutathione beads, 16-mer random dsDNA library, 0.1% formaldehyde crosslink after washing; high values mean tight binding
FEV = molecular target: T1, FEV (Homo sapiens, UniProt Q99581 1-238); details: protein: recombinant; tags: N-terminal GST; dsDNA, one strand shown
T1 sequence: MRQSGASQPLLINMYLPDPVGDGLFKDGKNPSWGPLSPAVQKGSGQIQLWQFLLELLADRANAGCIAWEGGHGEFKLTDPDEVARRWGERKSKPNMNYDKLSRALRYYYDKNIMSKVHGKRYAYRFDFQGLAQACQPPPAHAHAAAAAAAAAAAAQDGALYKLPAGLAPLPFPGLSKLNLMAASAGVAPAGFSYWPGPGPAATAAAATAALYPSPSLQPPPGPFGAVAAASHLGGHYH
How it was run: (§1)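 Pools of DNA-barcoded human transcription factors, expressed in yeast as GST fusions on glutathione beads and combined with a tag-only sample, were incubated with 200 nmole of a 16-mer random double-stranded DNA library. Incubation took 30 min at room temperature in Tris/NaCl/DTT/glycerol buffer and was followed by washing, 0.1% formaldehyde crosslinking, proximity ligation (BsaI/T4 ligase, 1 h, 37 °C), PCR amplification and sequencing on an Illumina NextSeq500. Binding signal is the ratio of a hexamer's read frequency for a factor to its frequency for the tag-only sample.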

ETV5 = ETV5 (Homo sapiens, UniProt P41161 1-510); details: protein: recombinant; tags: N-terminal GST; dsDNA, one strand shown
Sequence of ETV5 (P41161 whole entry): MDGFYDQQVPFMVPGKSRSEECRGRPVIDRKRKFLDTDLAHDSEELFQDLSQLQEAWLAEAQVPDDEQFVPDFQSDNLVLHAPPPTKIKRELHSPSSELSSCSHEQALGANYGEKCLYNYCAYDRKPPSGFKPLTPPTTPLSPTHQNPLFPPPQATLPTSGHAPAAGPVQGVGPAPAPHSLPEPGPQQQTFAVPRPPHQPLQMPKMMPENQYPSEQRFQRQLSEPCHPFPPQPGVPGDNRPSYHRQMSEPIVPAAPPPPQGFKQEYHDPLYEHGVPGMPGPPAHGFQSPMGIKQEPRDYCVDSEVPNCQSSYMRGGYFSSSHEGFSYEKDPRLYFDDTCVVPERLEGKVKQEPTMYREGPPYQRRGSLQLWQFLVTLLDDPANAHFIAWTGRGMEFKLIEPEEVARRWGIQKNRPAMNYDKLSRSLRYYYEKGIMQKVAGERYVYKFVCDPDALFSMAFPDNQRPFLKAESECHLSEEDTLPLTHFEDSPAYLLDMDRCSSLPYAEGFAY
How it was run: as §1

HSF1 = HSF1 (Homo sapiens, UniProt Q00613 1-529); details: protein: recombinant; tags: N-terminal GST; chain copies: 3; dsDNA, one strand shown
Sequence of HSF1 (Q00613 whole entry): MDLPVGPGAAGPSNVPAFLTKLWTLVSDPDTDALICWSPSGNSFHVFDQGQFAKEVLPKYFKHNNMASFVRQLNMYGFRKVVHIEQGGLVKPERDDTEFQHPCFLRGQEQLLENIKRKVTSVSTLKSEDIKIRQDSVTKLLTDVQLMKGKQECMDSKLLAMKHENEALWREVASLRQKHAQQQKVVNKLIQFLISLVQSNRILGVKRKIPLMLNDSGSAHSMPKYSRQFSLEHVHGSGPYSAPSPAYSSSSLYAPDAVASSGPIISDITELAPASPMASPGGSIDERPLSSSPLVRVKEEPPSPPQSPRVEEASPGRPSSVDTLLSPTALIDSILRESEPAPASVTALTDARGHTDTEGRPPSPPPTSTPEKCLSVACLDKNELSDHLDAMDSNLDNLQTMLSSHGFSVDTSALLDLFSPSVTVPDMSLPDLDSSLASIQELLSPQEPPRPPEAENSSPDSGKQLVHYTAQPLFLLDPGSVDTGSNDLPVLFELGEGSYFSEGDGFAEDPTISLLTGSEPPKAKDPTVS
How it was run: as §1

SPIC = molecular target: T2, SPIC (Homo sapiens, UniProt Q8N5J4 1-248); details: protein: recombinant; tags: N-terminal GST; dsDNA, one strand shown
T2 sequence: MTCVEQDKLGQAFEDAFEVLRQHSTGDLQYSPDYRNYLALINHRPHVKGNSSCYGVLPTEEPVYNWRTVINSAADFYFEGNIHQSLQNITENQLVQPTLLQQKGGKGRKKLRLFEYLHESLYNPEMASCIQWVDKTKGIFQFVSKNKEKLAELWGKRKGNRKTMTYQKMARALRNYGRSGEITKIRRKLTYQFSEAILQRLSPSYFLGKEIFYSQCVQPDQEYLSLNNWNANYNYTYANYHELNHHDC
How it was run: as §1

ELF4 = ELF4 (Homo sapiens, UniProt Q99607 1-663); details: protein: recombinant; tags: N-terminal GST; dsDNA, one strand shown
Sequence of ELF4 (Q99607 whole entry): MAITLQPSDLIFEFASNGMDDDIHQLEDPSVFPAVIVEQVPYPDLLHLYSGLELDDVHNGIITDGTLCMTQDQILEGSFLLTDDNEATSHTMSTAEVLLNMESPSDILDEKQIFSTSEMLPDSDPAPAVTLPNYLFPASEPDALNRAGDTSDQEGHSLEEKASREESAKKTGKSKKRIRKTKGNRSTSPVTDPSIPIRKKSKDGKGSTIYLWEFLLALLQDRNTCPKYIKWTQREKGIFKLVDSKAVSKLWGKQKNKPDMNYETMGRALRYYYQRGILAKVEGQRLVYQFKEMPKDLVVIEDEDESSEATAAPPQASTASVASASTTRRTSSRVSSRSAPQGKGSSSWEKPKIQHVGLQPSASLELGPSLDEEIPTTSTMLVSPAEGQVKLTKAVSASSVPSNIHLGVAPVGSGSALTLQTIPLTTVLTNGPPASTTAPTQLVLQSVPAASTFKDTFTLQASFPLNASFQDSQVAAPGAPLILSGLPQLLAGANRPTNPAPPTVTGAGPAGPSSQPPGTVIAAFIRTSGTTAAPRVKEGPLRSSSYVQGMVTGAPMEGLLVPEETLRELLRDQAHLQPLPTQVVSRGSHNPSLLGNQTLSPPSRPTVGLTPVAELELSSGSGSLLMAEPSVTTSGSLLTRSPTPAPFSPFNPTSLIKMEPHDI
How it was run: as §1

ELK4 = molecular target: T3, ELK4 (Homo sapiens, UniProt P28324-2 1-405); details: protein: recombinant; tags: N-terminal GST; dsDNA, one strand shown
T3 sequence: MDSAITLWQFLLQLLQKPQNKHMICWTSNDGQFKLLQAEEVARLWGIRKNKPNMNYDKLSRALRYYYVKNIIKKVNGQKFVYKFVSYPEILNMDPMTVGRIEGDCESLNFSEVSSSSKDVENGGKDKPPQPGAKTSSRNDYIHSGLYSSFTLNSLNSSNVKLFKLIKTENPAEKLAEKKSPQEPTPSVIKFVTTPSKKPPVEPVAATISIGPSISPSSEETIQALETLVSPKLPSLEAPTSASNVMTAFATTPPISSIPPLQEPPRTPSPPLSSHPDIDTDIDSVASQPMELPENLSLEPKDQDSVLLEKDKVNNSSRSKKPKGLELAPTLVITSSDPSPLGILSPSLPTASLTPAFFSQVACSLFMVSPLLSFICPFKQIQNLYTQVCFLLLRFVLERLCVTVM
How it was run: as §1

ETV2 = molecular target: T4, ETV2 (Homo sapiens, UniProt O00321 1-342); details: protein: recombinant; tags: N-terminal GST; dsDNA, one strand shown
T4 sequence: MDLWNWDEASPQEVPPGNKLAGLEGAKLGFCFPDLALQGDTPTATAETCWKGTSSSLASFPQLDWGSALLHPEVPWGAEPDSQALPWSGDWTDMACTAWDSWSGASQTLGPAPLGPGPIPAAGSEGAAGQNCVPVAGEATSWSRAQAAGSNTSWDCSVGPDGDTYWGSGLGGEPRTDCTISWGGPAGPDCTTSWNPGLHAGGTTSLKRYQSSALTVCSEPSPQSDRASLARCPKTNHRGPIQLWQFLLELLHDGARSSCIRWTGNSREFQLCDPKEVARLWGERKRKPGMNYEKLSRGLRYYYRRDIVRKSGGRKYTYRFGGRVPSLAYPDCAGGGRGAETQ
How it was run: as §1

ELF3 = molecular target: T5, ELF3 (Homo sapiens, UniProt P78545 1-371); details: protein: recombinant; tags: N-terminal GST; dsDNA, one strand shown
T5 sequence: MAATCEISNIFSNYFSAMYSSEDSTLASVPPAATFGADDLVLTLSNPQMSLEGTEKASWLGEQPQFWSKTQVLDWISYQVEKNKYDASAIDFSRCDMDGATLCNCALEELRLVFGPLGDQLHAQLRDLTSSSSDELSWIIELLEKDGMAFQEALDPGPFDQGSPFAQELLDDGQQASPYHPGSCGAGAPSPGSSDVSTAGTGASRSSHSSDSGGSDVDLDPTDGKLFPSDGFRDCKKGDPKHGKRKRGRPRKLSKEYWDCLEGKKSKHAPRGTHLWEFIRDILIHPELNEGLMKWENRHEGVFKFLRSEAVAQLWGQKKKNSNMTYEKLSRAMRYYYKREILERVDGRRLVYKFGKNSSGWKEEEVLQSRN
How it was run: as §1

CRX = CRX (Homo sapiens, UniProt O43186 1-299); details: protein: recombinant; tags: N-terminal GST; dsDNA, one strand shown
Sequence of CRX (O43186 whole entry): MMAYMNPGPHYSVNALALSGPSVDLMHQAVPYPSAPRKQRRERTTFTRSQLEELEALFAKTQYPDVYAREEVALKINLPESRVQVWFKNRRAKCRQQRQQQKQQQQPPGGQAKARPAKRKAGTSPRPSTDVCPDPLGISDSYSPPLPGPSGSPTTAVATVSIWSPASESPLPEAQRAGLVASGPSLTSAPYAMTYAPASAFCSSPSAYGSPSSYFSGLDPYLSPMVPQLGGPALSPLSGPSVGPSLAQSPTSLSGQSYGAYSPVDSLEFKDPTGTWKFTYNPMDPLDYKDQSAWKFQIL
How it was run: as §1

ETV1 = ETV1 (Homo sapiens, UniProt P50549 1-477); details: protein: recombinant; tags: N-terminal GST; dsDNA, one strand shown
Sequence of ETV1 (P50549 whole entry): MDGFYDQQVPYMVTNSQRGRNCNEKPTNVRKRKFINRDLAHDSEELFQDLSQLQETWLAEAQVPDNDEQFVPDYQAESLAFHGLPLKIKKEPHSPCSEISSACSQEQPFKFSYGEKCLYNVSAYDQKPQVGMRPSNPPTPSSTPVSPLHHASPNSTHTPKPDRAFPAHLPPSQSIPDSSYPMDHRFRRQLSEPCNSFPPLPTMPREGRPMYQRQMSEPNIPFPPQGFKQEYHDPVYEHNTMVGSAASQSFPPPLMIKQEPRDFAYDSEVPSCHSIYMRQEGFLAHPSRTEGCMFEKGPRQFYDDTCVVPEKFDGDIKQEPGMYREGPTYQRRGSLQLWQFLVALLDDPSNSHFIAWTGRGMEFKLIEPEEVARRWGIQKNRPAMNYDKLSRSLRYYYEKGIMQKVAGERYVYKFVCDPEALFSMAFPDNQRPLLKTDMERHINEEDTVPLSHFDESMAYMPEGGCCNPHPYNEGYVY
How it was run: as §1

ERF = molecular target: T6, ERF (Homo sapiens, UniProt P50548 1-548); details: protein: recombinant; tags: N-terminal GST; dsDNA, one strand shown
T6 sequence: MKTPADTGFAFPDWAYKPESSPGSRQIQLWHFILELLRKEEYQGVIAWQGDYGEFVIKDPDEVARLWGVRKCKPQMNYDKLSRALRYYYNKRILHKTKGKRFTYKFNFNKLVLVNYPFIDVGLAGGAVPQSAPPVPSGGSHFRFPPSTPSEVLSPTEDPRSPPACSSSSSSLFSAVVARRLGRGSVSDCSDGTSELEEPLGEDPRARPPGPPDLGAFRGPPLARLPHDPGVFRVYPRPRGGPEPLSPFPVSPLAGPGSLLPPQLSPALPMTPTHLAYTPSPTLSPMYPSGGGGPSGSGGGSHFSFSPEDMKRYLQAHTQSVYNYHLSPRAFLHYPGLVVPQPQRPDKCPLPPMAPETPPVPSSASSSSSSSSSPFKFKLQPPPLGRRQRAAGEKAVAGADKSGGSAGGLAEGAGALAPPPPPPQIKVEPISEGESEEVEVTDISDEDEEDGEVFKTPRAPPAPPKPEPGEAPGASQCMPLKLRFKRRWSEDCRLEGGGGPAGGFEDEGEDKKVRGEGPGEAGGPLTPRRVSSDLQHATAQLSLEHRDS
How it was run: as §1

ETV3L = molecular target: T7, ETV3L (Homo sapiens, UniProt Q6ZN32 1-361); details: protein: recombinant; tags: N-terminal GST; dsDNA, one strand shown
T7 sequence: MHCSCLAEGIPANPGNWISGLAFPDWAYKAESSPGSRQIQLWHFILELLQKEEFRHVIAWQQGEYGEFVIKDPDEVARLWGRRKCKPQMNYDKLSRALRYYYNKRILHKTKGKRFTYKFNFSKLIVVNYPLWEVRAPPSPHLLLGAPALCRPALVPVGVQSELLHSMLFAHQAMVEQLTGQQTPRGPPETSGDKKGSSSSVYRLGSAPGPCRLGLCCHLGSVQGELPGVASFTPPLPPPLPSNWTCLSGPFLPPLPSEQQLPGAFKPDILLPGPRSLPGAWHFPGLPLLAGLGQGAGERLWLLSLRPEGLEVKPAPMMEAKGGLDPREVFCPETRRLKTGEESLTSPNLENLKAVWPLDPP
How it was run: as §1

ETS2 = molecular target: T8, ETS2 (Homo sapiens, UniProt P15036 1-469); details: protein: recombinant; tags: N-terminal GST; dsDNA, one strand shown
T8 sequence: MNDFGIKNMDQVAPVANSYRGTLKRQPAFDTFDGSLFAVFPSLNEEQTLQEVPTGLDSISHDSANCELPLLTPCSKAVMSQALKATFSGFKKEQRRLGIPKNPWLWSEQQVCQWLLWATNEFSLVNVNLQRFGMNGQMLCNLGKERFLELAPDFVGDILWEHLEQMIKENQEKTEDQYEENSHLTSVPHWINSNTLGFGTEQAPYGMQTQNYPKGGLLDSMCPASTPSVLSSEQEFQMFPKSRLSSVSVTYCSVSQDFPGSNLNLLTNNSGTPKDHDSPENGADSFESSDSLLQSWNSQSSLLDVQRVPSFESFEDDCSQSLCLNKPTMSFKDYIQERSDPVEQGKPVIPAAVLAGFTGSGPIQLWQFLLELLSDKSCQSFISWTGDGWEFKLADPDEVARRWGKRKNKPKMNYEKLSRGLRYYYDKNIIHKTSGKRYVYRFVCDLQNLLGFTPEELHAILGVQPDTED
How it was run: as §1

SPDEF = molecular target: T9, SPDEF (Homo sapiens, UniProt O95238 1-335); details: protein: recombinant; tags: N-terminal GST; dsDNA, one strand shown
T9 sequence: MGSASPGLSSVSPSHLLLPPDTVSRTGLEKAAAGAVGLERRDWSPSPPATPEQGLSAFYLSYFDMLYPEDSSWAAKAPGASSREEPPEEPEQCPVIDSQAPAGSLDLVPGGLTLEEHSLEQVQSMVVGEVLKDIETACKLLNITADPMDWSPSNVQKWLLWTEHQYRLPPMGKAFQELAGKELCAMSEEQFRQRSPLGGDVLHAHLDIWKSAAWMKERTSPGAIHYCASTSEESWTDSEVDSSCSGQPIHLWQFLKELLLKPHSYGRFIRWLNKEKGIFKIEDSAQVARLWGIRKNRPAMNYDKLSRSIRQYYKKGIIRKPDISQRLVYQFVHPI
How it was run: as §1

ETV7 = molecular target: T10, ETV7 (Homo sapiens, UniProt Q9Y603 1-341); details: protein: recombinant; tags: N-terminal GST; dsDNA, one strand shown
T10 sequence: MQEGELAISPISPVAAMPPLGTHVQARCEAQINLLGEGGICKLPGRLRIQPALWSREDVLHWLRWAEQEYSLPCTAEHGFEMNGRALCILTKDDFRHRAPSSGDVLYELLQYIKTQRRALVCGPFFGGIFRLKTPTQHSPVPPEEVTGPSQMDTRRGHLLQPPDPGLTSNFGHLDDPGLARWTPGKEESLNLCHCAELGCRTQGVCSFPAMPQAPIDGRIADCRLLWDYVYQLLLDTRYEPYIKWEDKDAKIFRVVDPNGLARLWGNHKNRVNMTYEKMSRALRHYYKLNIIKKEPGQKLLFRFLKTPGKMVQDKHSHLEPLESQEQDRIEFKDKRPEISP
How it was run: as §1

ELF5 = molecular target: T11, ELF5 (Homo sapiens, UniProt Q9UKW6-2 1-255); details: protein: recombinant; tags: N-terminal GST; dsDNA, one strand shown
T11 sequence: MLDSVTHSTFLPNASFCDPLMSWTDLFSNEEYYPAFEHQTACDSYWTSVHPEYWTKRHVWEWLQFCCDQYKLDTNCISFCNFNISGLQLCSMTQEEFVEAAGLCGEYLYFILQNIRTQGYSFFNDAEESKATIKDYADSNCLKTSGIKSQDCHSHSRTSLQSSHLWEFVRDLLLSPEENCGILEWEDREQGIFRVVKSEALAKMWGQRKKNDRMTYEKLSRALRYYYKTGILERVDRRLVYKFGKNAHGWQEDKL
How it was run: as §1

ETV3 = molecular target: T12, ETV3 (Homo sapiens, UniProt P41162-2 1-143); details: protein: recombinant; tags: N-terminal GST; dsDNA, one strand shown
T12 sequence: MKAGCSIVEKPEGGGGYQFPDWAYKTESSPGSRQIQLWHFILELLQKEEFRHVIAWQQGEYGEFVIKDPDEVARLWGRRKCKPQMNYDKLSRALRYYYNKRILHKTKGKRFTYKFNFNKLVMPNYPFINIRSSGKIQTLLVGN
How it was run: as §1

ETV6 = ETV6 (Homo sapiens, UniProt P41212 1-452); details: protein: recombinant; tags: N-terminal GST; dsDNA, one strand shown
Sequence of ETV6 (P41212 whole entry): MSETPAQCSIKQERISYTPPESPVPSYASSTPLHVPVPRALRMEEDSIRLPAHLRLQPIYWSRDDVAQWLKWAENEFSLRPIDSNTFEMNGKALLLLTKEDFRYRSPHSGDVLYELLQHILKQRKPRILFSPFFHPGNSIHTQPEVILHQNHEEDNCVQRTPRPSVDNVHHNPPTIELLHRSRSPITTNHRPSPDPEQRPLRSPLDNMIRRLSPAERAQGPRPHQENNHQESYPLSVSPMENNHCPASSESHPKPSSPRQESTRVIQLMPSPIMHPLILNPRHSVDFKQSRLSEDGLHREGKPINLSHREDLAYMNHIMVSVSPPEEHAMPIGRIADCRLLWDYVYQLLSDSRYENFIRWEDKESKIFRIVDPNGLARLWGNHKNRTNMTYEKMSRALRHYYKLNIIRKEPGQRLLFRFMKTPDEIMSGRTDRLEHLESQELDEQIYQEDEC
How it was run: as §1

Sequence: ATACTT
- binding signal (FEV): 1.6 fold enrichment (6-mer frequency, TF over GST control)
- binding signal (ETV5): 1.6 fold enrichment (6-mer frequency, TF over GST control)
- binding signal (HSF1): 1.34 fold enrichment (6-mer frequency, TF over GST control)
- binding signal (SPIC): 1.58 fold enrichment (6-mer frequency, TF over GST control)
- binding signal (ELF4): 1.55 fold enrichment (6-mer frequency, TF over GST control)
- binding signal (ELK4): 1.55 fold enrichment (6-mer frequency, TF over GST control)
- binding signal (ETV2): 1.53 fold enrichment (6-mer frequency, TF over GST control)
- binding signal (ELF3): 1.58 fold enrichment (6-mer frequency, TF over GST control)
- binding signal (CRX): 1.71 fold enrichment (6-mer frequency, TF over GST control)
- binding signal (ETV1): 1.72 fold enrichment (6-mer frequency, TF over GST control)
- binding signal (ERF): 1.66 fold enrichment (6-mer frequency, TF over GST control)
- binding signal (ETV3L): 1.59 fold enrichment (6-mer frequency, TF over GST control)
- binding signal (ETS2): 1.59 fold enrichment (6-mer frequency, TF over GST control)
- binding signal (SPDEF): 1.63 fold enrichment (6-mer frequency, TF over GST control)
- binding signal (ETV7): 1.69 fold enrichment (6-mer frequency, TF over GST control)
- binding signal (ELF5): 1.84 fold enrichment (6-mer frequency, TF over GST control)
- binding signal (ETV3): 1.63 fold enrichment (6-mer frequency, TF over GST control)
- binding signal (ETV6): 1.87 fold enrichment (6-mer frequency, TF over GST control)
